Records with an inconclusive call do not appear. Activity calls are given as the source filed them. Calls come from the whole dose curve; as a rule, active = well fitted cell-killing curve with a large enough effect; inconclusive = small, poorly fitted or top-dose-only effect, or effect the other way; inactive = flat fitted curve, though single readings scatter. Where a SMILES comes first, the peptide text is derived from it. [ ]: non-standard residue; d: D form. ξ: configuration not given here. ξPhe(βξ-Me) = CC(c1ccccc1)C(N)C(=O)O; GABA = NCCCC(=O)O
Columns and labels:
Assay in all cases: Primary qHTS to identify gynecologic anti-cancer compounds using libraries of approved drugs and bioactive compounds (AID 1345084); note: nearly all actives have a fitted effect of over 55% in size
[1] = tested on: C33A; conditions: Gynecologic cancer cell panel viability, ATPlite luminescence, 48 h; series mostly up to 57.5 µM
In short: (§1)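 In this quantitative HTS, cell killing is estimated from loss of ATP-dependent luciferase light. Cells see five compound concentrations over a 48 h exposure.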

[2] = tested on: CAOV3; conditions: Gynecologic cancer cell panel viability, ATPlite luminescence, 48 h; series mostly up to 57.5 µM
In short: as §1

[3] = tested on: CASKI; conditions: Gynecologic cancer cell panel viability, ATPlite luminescence, 48 h; series mostly up to 57.5 µM
In short: as §1

[4] = tested on: Es-2; conditions: Gynecologic cancer cell panel viability, ATPlite luminescence, 48 h; series mostly up to 57.5 µM
In short: as §1

[5] = tested on: HeLa; conditions: Gynecologic cancer cell panel viability, ATPlite luminescence, 48 h; series mostly up to 57.5 µM
In short: as §1

[6] = tested on: Hek293T; conditions: Gynecologic cancer cell panel viability, ATPlite luminescence, 48 h, control line for the selectivity index; series mostly up to 57.5 µM
In short: as §1

[7] = tested on: JEG-3; conditions: Gynecologic cancer cell panel viability, ATPlite luminescence, 48 h; series mostly up to 57.5 µM
In short: as §1

[8] = tested on: OV90; conditions: Gynecologic cancer cell panel viability, ATPlite luminescence, 48 h; series mostly up to 57.5 µM
In short: as §1

[9] = tested on: PA-1; conditions: Gynecologic cancer cell panel viability, ATPlite luminescence, 48 h; series mostly up to 57.5 µM
In short: as §1

[10] = tested on: SKOV3; conditions: Gynecologic cancer cell panel viability, ATPlite luminescence, 48 h; series mostly up to 57.5 µM
In short: as §1

[11] = tested on: Tov-21-G; conditions: Gynecologic cancer cell panel viability, ATPlite luminescence, 48 h; series mostly up to 57.5 µM
In short: as §1

[12] = tested on: Tov112D; conditions: Gynecologic cancer cell panel viability, ATPlite luminescence, 48 h; series mostly up to 57.5 µM
In short: as §1

Measured: Potency

CC(=O)c1ccc(O[C@@H]2O[C@H](CO)[C@@H](O)[C@H](O)[C@H]2O)cc1
inactive: all assays above

C=C1CC23CC1CCC2C12OC(=O)C(C)(CCC1O)C2C3C(=O)O (stereo unspecified)
inactive: all assays above

CC1CCC2(CO)C(C(=O)O)=CCCC2C1(C)CCc1ccoc1 (stereo unspecified)
inactive: all assays above

CC1(C)CCC(C)(C)c2cc(C3(c4ccc(C(=O)O)cc4)OCCO3)ccc21
inactive: all assays above

COC(=O)CCSCc1ccc(-c2onc(C)c2NC(=O)OC(C)c2ccccc2Cl)cc1 (stereo unspecified)
inactive: all assays above

CC(=O)OC1C(c2ccccc2)CCC(c2ccccc2)C1OC(C)=O (stereo unspecified)
inactive: all assays above

C=C1C(O)C[C@@H]2C(C(=O)O)=CO[C@@H](O[C@@H]3O[C@H](CO)[C@@H](O)[C@H](O)[C@H]3OC(=O)c3ccc(O)cc3)[C@H]12 (stereo partly specified)
inactive: all assays above

C=C1CCC2C(C(C)(C)O)CCC2(C)CC(O)C(=C)CCC1O (stereo unspecified)
inactive: all assays above

CC1NC(=O)CCCNC(=O)C(Cc2c[nH]c3ccccc23)NC(=O)C(C)NC(=O)C(C(C)C)NC(=O)C(C(C)c2ccccc2)NC(=O)C(C(C)C)NC1=O (stereo not drawn) (cyclo([GABA]AV[ξPhe(βξ-Me)]VAW); configuration not given here)
inactive: all assays above

CC(C)=CCC/C(C)=C/Cc1ccc(O)c(C2OC(=O)c3cc(C(=O)O)cc(O)c32)c1O (stereo unspecified)
inactive: all assays above

COc1ccc(C2(O)CCC(N3CC[C@@H](NC(=O)CNC(=O)c4cccc(C(F)(F)F)c4)C3)CC2)cn1 (stereo partly specified)
inactive: all assays above

CC/C=C\CC1C(=O)C=CC1(CCCCCCCC(=O)O)OC(C)=O (stereo unspecified)
inactive: all assays above

C[C@H]1O[C@@H](O[C@H]2CC[C@@]3(C)C(CC[C@]4(C)C3CC=C3C5CC(C)(C)CC[C@]5(C(=O)O)CC[C@]34C(=O)O)C2(C)C)[C@H](O)[C@@H](O)[C@@H]1O (stereo partly specified)
inactive: all assays above

— PubChem BioAssay (NCATS)
